The record followed here is PubChem BioAssay AID777 (Sanford-Burnham Center for Chemical Genomics, 2007).

Among all 96,000 compounds or so, about 19,000 (20%) were called active.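 The calls were made as follows: active = blocking of liver enzyme CYP2C9 beyond about 50% at 5 µM (limit read from the data); inactive = the rest.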 A selection follows.

Sequence of Cytochrome P450 2C9 (Homo sapiens) (P11712 whole entry, looked up): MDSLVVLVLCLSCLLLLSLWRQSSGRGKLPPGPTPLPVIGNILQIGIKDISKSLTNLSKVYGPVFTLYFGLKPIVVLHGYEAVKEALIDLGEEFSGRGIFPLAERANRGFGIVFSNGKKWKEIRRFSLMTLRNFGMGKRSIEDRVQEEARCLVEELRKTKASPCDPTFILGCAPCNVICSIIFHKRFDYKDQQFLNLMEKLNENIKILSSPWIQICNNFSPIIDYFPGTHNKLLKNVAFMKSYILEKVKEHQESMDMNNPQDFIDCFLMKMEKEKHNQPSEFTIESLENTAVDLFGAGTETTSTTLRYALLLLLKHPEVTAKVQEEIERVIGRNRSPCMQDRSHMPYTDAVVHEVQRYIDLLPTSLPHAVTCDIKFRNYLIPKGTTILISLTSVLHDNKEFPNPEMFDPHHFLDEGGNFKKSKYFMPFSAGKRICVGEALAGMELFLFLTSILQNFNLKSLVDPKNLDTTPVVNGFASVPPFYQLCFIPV

The experiment concerns the target Cytochrome P450 2C9 (Homo sapiens) (UniProt P11712). Description: blockers of cytochrome P450 2C9 activity – biochemical, luminescence, ADME assay, primary screen (AID 777). The note with it: CYP2C9 Supersomes, luciferin-H conversion, at 5 µM, hits give high values.
Regarding `Cc1[nH]n(-c2ccccc2)c(=O)c1CCOC(=O)c1ccc(C(F)(F)F)cc1`, the inhibition was -11.8% (inactive).

On to `Cc1ccc(-c2noc(CC(c3ccccc3)c3ccccc3)n2)cc1`, for which the inhibition is 55.2% (active).

As for `O=C(Cn1cc(C(=O)c2cccs2)c2ccccc21)NCc1cccs1`, the inhibition was 93.7% (active).

On to `CC(=O)c1cc2c(cc1NC(=O)CN1CCCCCC1)OCO2`, for which the inhibition is 0.4% (inactive).

For the molecule `CCC1=C/C(=C\c2ccc3c(c2)OCO3)C(=O)S1`, the inhibition is 16.7% (inactive).

As to `CCC(C)n1[nH]c(=O)c2c(C)cc(C)nc21` (centres undefined), the inhibition is 10.8% (inactive).

As to `CCn1cc(C(=O)NCc2ccc(OC)cc2OC)c(=O)c2ccc(C)nc21`, the inhibition is 15.3% (inactive).

Consider `CCOc1ccc(N(CC(=O)NCc2ccc(OC)cc2)S(=O)(=O)c2c(C)noc2C)cc1`, for which the inhibition was 3.9% (inactive).

As for `CCN(CC)S(=O)(=O)c1cc(C(=O)Nc2ccccn2)ccc1C`, the inhibition was 38.8% (inactive).

In the case of `Brc1ccc(OCCn2ccnc2)cc1`, the inhibition was 72.1% (active).

In the case of `CCOC(=O)N1CCN(C(=O)C2CCN(S(C)(=O)=O)CC2)CC1`, the inhibition was -10.2% (inactive).

`O=C(CCN1C(=O)c2ccccc2C1=O)Nc1ccncc1`: the inhibition was 65.7% (active).

In the case of `CCOc1ccccc1NC(=O)C1CCC(CNc2c(N3CCOCC3)c(=O)c2=O)CC1` (centres undefined), the inhibition is -30.1% (inactive).

As for `O=C1CCCCC(=O)c2ccccc2N1`, the inhibition was 14.5% (inactive).

As for `CCCN1Cc2cccc(C(=O)NCc3ccccc3)c2C1=O`, the inhibition is 16.3% (inactive).

For the molecule `O=C(c1cnn2ccccc12)N1CCc2ccccc21`, the inhibition was -42.7% (inactive).

For `CCOC(=O)c1nc(Nc2ccc(C(=O)OC)cc2)c2ccccc2n1`, the inhibition was 59.5% (active).

For `Cc1nn(Cc2ccc(Cl)c(Cl)c2)c(C)c1NC(=O)c1cc(C2CC2)on1`, the inhibition is 96.7% (active).

As for `CC(=O)CSc1nnc(CSc2ncccn2)n1C1CCCCC1`, the inhibition is -10.7% (inactive).

With `COc1ccc(CNC(=O)C2CCN(S(=O)(=O)N3CCOCC3)CC2)cc1`, the inhibition is -2.7% (inactive).

As to `O=C1c2ccccc2C(O)N1Cc1ccccc1` (centres undefined), the inhibition was -2.8% (inactive).

Consider `Brc1cnc(N2CCCC2)nc1N1CCCCC1`, for which the inhibition is -15.1% (inactive).

For the molecule `Cc1ccc(S(=O)(=O)c2ccc(Oc3ccccc3)cc2)cc1`, the inhibition was -5.1% (inactive).

With `CCC(c1nnnn1Cc1ccco1)N(Cc1cc2cc(OC)ccc2[nH]c1=O)C1CCCCC1` (centres undefined), the inhibition was 58.2% (active).

As to `C=CCCC(=O)Nc1nc(C)c(-c2csc(Nc3ccc(Cl)cc3)n2)s1`, the inhibition was 38.2% (inactive).

For `CCOc1ccc2cc(C#N)c(SCC(=O)OC)nc2c1`, the inhibition is 21.4% (inactive).

For the molecule `O=C(CSc1n[nH]c(-c2cccnc2)n1)Nc1ccnc2ccccc12`, the inhibition was 91.5% (active).

Regarding `COc1ccc2c(c1)CCc1c(C(=O)Nc3c(C)n(C)n(-c4ccccc4)c3=O)noc1-2`, the inhibition is 14% (inactive).

For `COC(=O)c1ccc(COC(=O)c2c(C)nn(Cc3ccccc3Cl)c2Cl)o1`, the inhibition was 83.3% (active).

As for `O=C(Nc1ccccc1)OCc1cn(-c2ccc(Cl)cc2)nn1`, the inhibition was 41.6% (inactive).

As for `CCCCc1nc2c(=O)[nH]c3ccccc3c2o1`, the inhibition is -4.4% (inactive).

With `CCOC(=O)c1ccc(N2C(=O)CC(N(C)Cc3ccccc3)C2=O)cc1` (centres undefined), the inhibition is -9.5% (inactive).

Take `CN(c1ccc(C(=O)NCc2ccccn2)cc1)S(C)(=O)=O`: the inhibition was -10.8% (inactive).

With `COCCNc1nc(-n2nc(C)cc2C)nc2sc3c(c12)CCCC3`, the inhibition is 16.5% (inactive).

In the case of `Cc1nc(C)c(C(=O)N(c2ccc(C)c(C)c2)C(C(=O)NCc2ccco2)c2ccccc2)s1` (centres undefined), the inhibition is 46.6% (inactive).

`Cc1ccc(N2C(=O)S/C(=C/c3cn(C)c4ccccc34)C2=O)cc1`: the inhibition was -33.6% (inactive).

`O=c1cc(N2CCN(Cc3ccccc3)CC2)c(-c2ccccc2)n[nH]1`: the inhibition is 13.5% (inactive).

Take `O=C1COc2ccc(NC(=O)N3CCN(c4ccc(F)cc4)CC3)cc2N1`: the inhibition is 19.5% (inactive).

Consider `CC(C)n1c(C(O)c2ccccc2)nc2ccccc21` (centres undefined), for which the inhibition is -0.4% (inactive).

Consider `O=C(Nc1ccccc1-c1nnn(CC(=O)N2CCN(c3ccccc3)CC2)n1)c1cccs1`, for which the inhibition is 80.1% (active).

Regarding `C=CCSC1=C(C#N)C(c2cc(Br)c(O)c(OC)c2)CC(=O)N1` (centres undefined), the inhibition was 39.1% (inactive).

As to `CC(C)=C1SC(N2CCN(c3cccc(C)c3)CC2)=NC1=O`, the inhibition was -36.8% (inactive).

With `CCc1ccc(-c2nnn(Cc3nn[nH]n3)n2)cc1`, the inhibition was 23.5% (inactive).

In the case of `Cc1ccnc(NC(=O)c2ccc(NC(=O)c3ccco3)cc2)c1`, the inhibition is -0.6% (inactive).

As for `Cc1ccc(C(c2sc3nc(C)nn3c2O)N2CCN(c3ccccc3)CC2)cc1` (centres undefined), the inhibition is 36% (inactive).

In the case of `O=C(/C=C/c1ccc(Cl)cc1Cl)c1cccnc1`, the inhibition is 14.7% (inactive).

Consider `CCOc1ccccc1N(CC(=O)Nc1ccccc1C(=O)OC)S(C)(=O)=O`, for which the inhibition was 6.7% (inactive).

As for `COC(=O)c1c(NC(=O)CSc2nncs2)sc2c1CCCCC2`, the inhibition is 91.9% (active).

`O=C(Nc1nc2cc3c(cc2s1)OCCO3)c1cccc(S(=O)(=O)N2CCOCC2)c1`: the inhibition was 50.9% (active).

Regarding `COc1ccc(Cc2nnc(SCC(=O)c3cccc([N+](=O)[O-])c3)n2C)cc1`, the inhibition was 38.7% (inactive).

`O=C(Nc1ccccc1)O/N=C1\CCCCC1c1ccc([N+](=O)[O-])cc1[N+](=O)[O-]` (centres undefined): the inhibition is 63.3% (active).

For `Cc1nn(C)cc1/C=N/NC(=O)c1sc2ccccc2c1Cl`, the inhibition is 23.6% (inactive).

As to `CCOc1ccc(OCC)c(NC(=O)CN(C)S(=O)(=O)c2cccc3nsnc23)c1`, the inhibition was -23.4% (inactive).

In the case of `COCc1cc(C)nc2sc(C(=O)NC3CCCCC3)c(N)c12`, the inhibition was 4.7% (inactive).

Regarding `Cc1nc2c(-c3ccccc3)c(C)[nH]n2c(=O)c1Cl`, the inhibition is 43.9% (inactive).

For the molecule `CCOC(=O)c1cc(-c2ccc(Cl)s2)nc2c1c(C)nn2C`, the inhibition was 32.3% (inactive).

For the molecule `CCn1c(SCC(=O)Nc2ccc(S(=O)(=O)Nc3onc(C)c3C)cc2)nnc1-c1ccccc1`, the inhibition was 18.2% (inactive).

As for `CN(Cc1ccccc1)c1nc2c(c(=O)[nH]c(=O)n2C)n1CCSc1nc2ccccc2[nH]1`, the inhibition was 67.2% (active).

Regarding `CN(C)c1nc2n(c(=O)n1)CCO2`, the inhibition was 2.6% (inactive).

In the case of `CCOC(=O)CSc1nnc(CNc2ccc(F)cc2)o1`, the inhibition was 14.8% (inactive).

On to `CCOc1ccccc1C1C(C(=O)OC)=CN(C)C=C1C(=O)OC`, for which the inhibition was 39.1% (inactive).

For `NC(=O)N1CCCC1C(=O)Nc1ccc(Cl)c(Cl)c1` (centres undefined), the inhibition was 14.9% (inactive).

As for `COCCNC(=O)c1snc2ccc(Cl)cc12`, the inhibition is -11.2% (inactive).

Turning to `COc1ccc2[nH]c3ccc(OC)cc3c2c1`, the inhibition is 26.8% (inactive).

Consider `COC(=O)c1sc(=S)n(-c2ccccc2)c1N`, for which the inhibition is 3.7% (inactive).

With `S=c1nccc(-c2cc(Cl)sc2Cl)[nH]1`, the inhibition is -6.6% (inactive).

On to `COC(=O)C1=CN(C)C=C(C(=O)OC)C1c1ccc(Cl)cc1Cl`, for which the inhibition was 28% (inactive).

For `COc1ccccc1C(=O)Nc1nc2nc(-c3ccccc3)cc(=O)n2[nH]1`, the inhibition is 42% (inactive).

For the molecule `COC(=O)c1ccc(NC(=O)CSc2nnc(Cc3cccn3C)n2-c2ccc(F)cc2)cc1`, the inhibition is 19.2% (inactive).

As for `Cc1ccc(C(c2nnnn2CS(=O)(=O)c2ccc(C)cc2)N2CCC(C)CC2)cc1` (centres undefined), the inhibition is -18.8% (inactive).

`O/N=C(\c1ccc2c(c1)OCCO2)C1CCCCC1`: the inhibition was 35.2% (inactive).

As to `Cc1cccc(OCCCC(=O)Nc2ccc(S(=O)(=O)N3CCCC3)cc2)c1`, the inhibition is 65.2% (active).

For `Cn1c(=O)[nH]c(=O)c2c1nc(N1CCN(CCO)CC1)n2CCSc1nc2ccccc2s1`, the inhibition is -5.4% (inactive).

Take `Cc1cccc(NC(=S)Nc2ccc(Br)cc2)c1`: the inhibition is 2.2% (inactive).

Regarding `CCC(=O)Nc1cccc(NC(=O)c2cccnc2)c1`, the inhibition was 6.5% (inactive).

As to `COc1ccc(N2CCN(C(=O)CCc3nc(-c4ccc(C)cc4)no3)CC2)cc1`, the inhibition was 51.2% (active).

Take `Cc1ccccc1N1C(=O)C2ON(c3ccccc3)C(c3ccncc3)C2C1=O` (centres undefined): the inhibition is 65.9% (active).

For `C=CCNc1ncnc2ccc(Br)cc12`, the inhibition was -10.3% (inactive).

In the case of `COc1ccc(-c2cc(C(F)(F)F)nc(S(C)(=O)=O)n2)cc1OC`, the inhibition is 4.2% (inactive).

Turning to `Cc1ccc(NC(=S)NC2CCCC2)cc1`, the inhibition was 29.5% (inactive).

Consider `O=C(c1ccc2c(c1)OCO2)N1CCN(C(=O)c2ccco2)CC1`, for which the inhibition was 15.8% (inactive).

With `CCCc1cc(=O)n2[nH]c(SCc3ccccc3)nc2n1`, the inhibition is 43.9% (inactive).

Regarding `O=C(OCc1cn(-c2ccc(Cl)c(Cl)c2)nn1)c1ccccc1Cl`, the inhibition was -32.3% (inactive).

Regarding `O=C(NCC1CCCO1)/C(=C\c1ccco1)NC(=O)c1ccccc1` (centres undefined), the inhibition is -18.8% (inactive).

`CC1OC2C(OC1C)N(S(C)(=O)=O)CCN2S(C)(=O)=O` (centres undefined): the inhibition is -6.8% (inactive).

`Cc1onc(-c2ccccc2)c1C(=O)Nc1ccccc1C#N`: the inhibition was 62.8% (active).

`COC(=O)c1ccc(C2C(Oc3ccccc3C)C(=O)N2CCc2ccc(OC)c(OC)c2)cc1` (centres undefined): the inhibition is 54.9% (active).

Consider `CC(C)c1ccc(Nc2ncccc2C#N)cc1`, for which the inhibition is 3.6% (inactive).

Regarding `COc1ccc(CN2C(=O)CN=C2Nc2ccc(C)cc2C)cc1`, the inhibition is 31.5% (inactive).

For `CCN1CCN(Cc2c(O)ccc3c(=O)c(-c4ccc(OC)c(OC)c4)c(C(F)(F)F)oc23)CC1`, the inhibition is 8.1% (inactive).

For the molecule `COCCn1nnnc1CN1CCC(NC(=O)Nc2cccc(OC)c2)CC1`, the inhibition is -12.7% (inactive).

Turning to `O=C(Nc1ccc(N2CCN(C(=O)c3ccccc3)CC2)c(Cl)c1)c1cccnc1`, the inhibition is 31.6% (inactive).

Regarding `Cc1ccc(Cc2cncc(O)c2)cc1S(=O)(=O)O`, the inhibition was 0.1% (inactive).

As to `O=C(CC(Cc1ccccc1)C(=O)O)NCCc1ccc2c(c1)OCO2` (centres undefined), the inhibition is 75.5% (active).

For orientation: inhibition means the change of the read-out against control, counted positive when it falls.
